Read-out in experiment [1]: Tissue plasminogen activator (tPA), PLAT (gene 5327)
The experiment can be described thus: BSK_BE3C_tPA: BioMAP Diversity Plus: BE3C Assay for Tissue plasminogen activator (tPA) Biomarker Activity (AID 2283041).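 Note: tPA level quantified by ELISA one day after compound addition.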 The note with it: primary human bronchial epithelial cells; actives raise or lower the signal. In short, it runs like this:
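Using human lung primary bronchial epithelial cells, tPA was measured by ELISA 24 h after dosing; data fitted relative to DMSO.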

Read-out in experiment [2]: Interleukin-8 (IL8), CXCL8 (gene 3576)
The experiment can be described thus: BSK_CASM3C_IL8: BioMAP Diversity Plus: CASM3C Assay for Interleukin-8 (IL8) Biomarker Activity (AID 2283042).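 Note: IL-8 protein level quantified by ELISA.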 As to conditions: primary human coronary artery smooth muscle cells; actives raise or lower the signal.

Read-out in experiment [3]: Human Leukocyte Antigen - DR isotype (HLADR), HLA-DRA (gene 3122)
The experiment can be described thus: BSK_CASM3C_HLADR: BioMAP Diversity Plus: CASM3C Assay for Human Leukocyte Antigen - DR isotype (HLADR) Biomarker Activity (AID 2283043).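 Note: cell-surface HLA-DR protein level quantified by ELISA.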 The note with it: primary human coronary artery smooth muscle cells; actives raise or lower the signal.

Read-out in experiment [4]: Macrophage colony-stimulating factor (MCSF), CSF1 (gene 1435)
The experiment can be described thus: BSK_CASM3C_MCSF: BioMAP Diversity Plus: CASM3C Assay for Macrophage colony-stimulating factor (MCSF) Biomarker Activity (AID 2283044).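 Note: M-CSF protein amount quantified by ELISA after 24 h exposure.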 The note with it: primary human coronary artery smooth muscle cells; actives raise or lower the signal.

Read-out in experiment [5]: Low-density lipoprotein receptor (LDLR), LDLR (gene 3949)
The experiment is described as follows: BSK_CASM3C_LDLR: BioMAP Diversity Plus: CASM3C Assay for Low-density lipoprotein receptor (LDLR) Biomarker Activity (AID 2283045).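 Note: LDLR protein level on the cell surface quantified by ELISA.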 The note with it: primary human coronary artery smooth muscle cells; actives raise or lower the signal.

Read-out in experiment [6]: Monocyte Chemoattractant Protein-1 (MCP1), CCL2 (gene 6347)
The experiment can be described thus: BSK_CASM3C_MCP1: BioMAP Diversity Plus: CASM3C Assay for Monocyte Chemoattractant Protein-1 (MCP1) Biomarker Activity (AID 2283046).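 Note: MCP-1 level quantified by ELISA 24 h after dosing.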 The note with it: primary human coronary artery smooth muscle cells; actives raise or lower the signal.

The nature of experiment [7]: BSK_CASM3C_Proliferation: Cell Proliferation Assessment in the BioMAP Diversity Plus: CASM3C Assay (AID 2283047).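 Note: sulforhodamine B total protein stain as relative cell number at 560 nm; sub-confluent cells exposed 48 h before staining; fitted both ways against DMSO so gain or loss of cell number.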 The note with it: primary human coronary artery smooth muscle cells.
Read-out in experiment [8]: Monokine induced gamma interferon (MIG), CXCL9 (gene 4283)
The experiment can be described thus: BSK_CASM3C_MIG: BioMAP Diversity Plus: CASM3C Assay for Monokine induced gamma interferon (MIG) Biomarker Activity (AID 2283048).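 Note: MIG protein level measured by ELISA.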 The note with it: primary human coronary artery smooth muscle cells; actives raise or lower the signal.

Read-out in experiment [9]: serum amyloid A (SAA), SAA1 (gene 6288)
The experiment is described as follows: BSK_CASM3C_SAA: BioMAP Diversity Plus: CASM3C Assay for serum amyloid A (SAA) Biomarker Activity (AID 2283049).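 Note: SAA protein level quantified by ELISA.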 As to conditions: primary human coronary artery smooth muscle cells; actives raise or lower the signal.

Experiment [10] can be described thus: BSK_CASM3C_SRB: Viability Assessment in the BioMAP Diversity Plus: CASM3C Assay (AID 2283050).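 Note: total protein by SRB staining as cytotoxicity measure in parallel cultures; cells exposed to compound for 24 h.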 As to conditions: primary human coronary artery smooth muscle cells.
Read-out in experiment [11]: Thrombomodulin, THBD (gene 7056)
The experiment can be described thus: BSK_CASM3C_Thrombomodulin: BioMAP Diversity Plus: CASM3C Assay for Thrombomodulin Biomarker Activity (AID 2283051).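 Note: thrombomodulin protein level measured by ELISA 24 h after dosing.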 As to conditions: primary human coronary artery smooth muscle cells; actives raise or lower the signal.

Read-out in experiment [12]: Tissue Factor, F3 (gene 2152)
The experiment can be described thus: BSK_CASM3C_TissueFactor: BioMAP Diversity Plus: CASM3C Assay for Tissue Factor Biomarker Activity (AID 2283052).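 Note: cell surface tissue factor protein level read by ELISA.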 As to conditions: primary human coronary artery smooth muscle cells; actives raise or lower the signal.

Read-out in experiment [13]: Interferon-gamma inducible Protein 10 (IP10), CXCL10 (gene 3627)
The experiment is described as follows: BSK_hDFCGF_IP10: BioMAP Diversity Plus: hDFCGF Assay for Interferon-gamma inducible Protein 10 (IP10) Biomarker Activity (AID 2283053). As to conditions: primary human foreskin fibroblasts; actives raise or lower the signal. A digest of the protocol:
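Chemical-treated human skin fibroblasts (primary) were sampled at 24 h for IP-10 by ELISA. Both increases and decreases relative to DMSO were scored.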

Read-out in experiment [14]: Urokinase-type plasminogen activator receptor (uPAR), PLAUR (gene 5329)
The experiment can be described thus: BSK_CASM3C_uPAR: BioMAP Diversity Plus: CASM3C Assay for Urokinase-type plasminogen activator receptor (uPAR) Biomarker Activity (AID 2283054).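 Note: cell-surface uPAR protein level quantified by ELISA.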 As to conditions: primary human coronary artery smooth muscle cells; actives raise or lower the signal.

Read-out in experiment [15]: Vascular cell adhesion molecule 1 (VCAM1), VCAM1 (gene 7412)
The experiment is described as follows: BSK_CASM3C_VCAM1: BioMAP Diversity Plus: CASM3C Assay for Vascular cell adhesion molecule 1 (VCAM1) Biomarker Activity (AID 2283055).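 Note: VCAM-1 protein level quantified by ELISA on the cells.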 As to conditions: primary human coronary artery smooth muscle cells; actives raise or lower the signal.

Read-out in experiment [16]: Collagen III, COL3A1 (gene 1281)
The experiment is described as follows: BSK_hDFCGF_CollagenIII: BioMAP Diversity Plus: hDFCGF Assay for Collagen III Biomarker Activity (AID 2283056). The note with it: primary human foreskin fibroblasts; actives raise or lower the signal. In short, it runs like this:
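ELISA read-out of collagen III from human skin fibroblast cultures sampled 24 h post-dosing. Values were derived by bidirectional fitting relative to the DMSO vehicle control.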

Read-out in experiment [17]: Epidermal growth factor receptor (EGFR), EGFR (gene 1956)
The experiment can be described thus: BSK_hDFCGF_EGFR: BioMAP Diversity Plus: hDFCGF Assay for Epidermal growth factor receptor (EGFR) Biomarker Activity (AID 2283057). The note with it: primary human foreskin fibroblasts; actives raise or lower the signal. In short, it runs like this:
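Cell-based multiplexed assay in primary human foreskin fibroblasts. EGFR is read by ELISA 24 h after treatment and compared with DMSO controls.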

Read-out in experiment [18]: Interleukin-8 (IL8), CXCL8 (gene 3576)
The experiment can be described thus: BSK_hDFCGF_IL8: BioMAP Diversity Plus: hDFCGF Assay for Interleukin-8 (IL8) Biomarker Activity (AID 2283058). The note with it: primary human foreskin fibroblasts; actives raise or lower the signal. In short, it runs like this: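 Cells used are human skin primary fibroblasts. Chemical is added, cultures run 24 h, then IL-8 is quantified by ELISA, and gain or loss versus DMSO control is fitted in both directions.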

Experiment [19] is described as follows: BSK_hDFCGF_Proliferation: Cell Proliferation Assessment in the BioMAP Diversity Plus: hDFCGF Assay (AID 2283059).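 Note: curves fitted for both rise and fall of signal versus DMSO baseline.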 As to conditions: primary human foreskin fibroblasts. In short, it runs like this:
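Steps: dose primary human dermal fibroblasts (foreskin); […] fix in 10% TCA; stain with 0.1% SRB; read 560 nm; fit gain or loss of signal against DMSO.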

Read-out in experiment [20]: Macrophage colony-stimulating factor (MCSF), CSF1 (gene 1435)
The experiment is described as follows: BSK_hDFCGF_MCSF: BioMAP Diversity Plus: hDFCGF Assay for Macrophage colony-stimulating factor (MCSF) Biomarker Activity (AID 2283060). The note with it: primary human foreskin fibroblasts; actives raise or lower the signal. In short, it runs like this: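 Primary human foreskin fibroblasts dosed with chemical; 24 h later, M-CSF quantified by ELISA; curves fitted in both directions vs DMSO negative control.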

Structures are written as SMILES. Activity calls are given as the source filed them. Rule for the calls: active = hit-call score of the fitted dose curve at least 0.9, where 1 is the maximum; inactive = score below 0.9.

Turning to `CC(=O)c1c(C)c([N+](=O)[O-])c(C(C)(C)C)c([N+](=O)[O-])c1C`, the outcome in experiment [1], in experiment [2], in experiment [3], in [4], in experiment [5] and in experiment [6] was inactive. Further, the outcome in [7], in [8], in [9], in experiment [10], in [11] and in experiment [12] was inactive. Besides, the result in [13], in [14], in experiment [15], in experiment [16], in [17] and in [18] was inactive. In addition, the result in [19] and in experiment [20] was inactive.

Regarding `CS(=O)(=O)c1ccc(C2=C(c3ccccc3)C(=O)OC2)cc1`, the result in experiment [1], in [2], in experiment [3], in experiment [4], in [5] and in [6] was inactive. The result in experiment [7], in [8], in experiment [9], in [10], in [11] and in experiment [12] was inactive. Also, the outcome in experiment [13], in experiment [14], in experiment [15], in experiment [16], in [17] and in experiment [18] was inactive. Also, the result in [19] and in [20] was inactive.

A word on the AC50: it is the concentration giving half of the maximal activity seen. On to `COc1ccc(CCN2CCC(Nc3nc4ccccc4n3Cc3ccc(F)cc3)CC2)cc1`, for which the outcome in [1], in experiment [2], in [3], in experiment [4], in [6] and in [8] was inactive. Moreover, the outcome in experiment [9], in experiment [10], in experiment [11], in experiment [12], in experiment [13] and in [14] was inactive. The result in experiment [15], in experiment [17] and in experiment [18] was inactive. The half-maximal activity concentration (AC50) in [5] is 1.54 µM (active); in [7], 8.02 µM (active); in [16], 5 µM (active); in experiment [19], 5.42 µM (active).

In the case of `C=C(C)C(=O)OCCOCCOCCOCCOC(=O)C(=C)C`, the outcome in experiment [1], in experiment [2], in experiment [4], in experiment [5], in experiment [6] and in experiment [7] was inactive. Further, the outcome in experiment [8], in experiment [9], in [10], in experiment [11], in experiment [12] and in experiment [13] was inactive. Further, the outcome in experiment [14], in experiment [15], in experiment [16], in [17], in experiment [18] and in experiment [19] was inactive. In addition, the AC50 in [3] is 1.44 µM (active).

Regarding `CC(=O)Nc1ccc(C(=O)CCl)cc1`, the AC50 in [2] is 12.6 µM (active); in [3], 3.78 µM (active); in [4], 8.22 µM (active); in [5], 11.6 µM (active); in experiment [6] it was 8.38 µM (active); in experiment [7] it was 5.44 µM (active). The AC50 in experiment [8] was 8.96 µM (active); in experiment [10], 12.8 µM (active); in [12], 3.97 µM (active); in experiment [13], 9.56 µM (active); in experiment [14], 5.2 µM (active); in [15], 4.84 µM (active). The concentration at half-maximal activity (AC50) in [16] is 7.2 µM (active); in experiment [18], 9.4 µM (active); in experiment [19] it was 3.18 µM (active). Moreover, the result in [9], in [11] and in experiment [17] was inactive.

Turning to `COc1ccc(OC)c(N=Nc2c(O)ccc3ccccc23)c1`, the result in experiment [1], in experiment [2], in [3], in [6], in [8] and in experiment [9] was inactive. Also, the result in [11], in experiment [12], in experiment [14], in experiment [17] and in experiment [18] was inactive. Moreover, the AC50 in experiment [4] is 0.0186 µM (active); in [5], 0.119 µM (active); in experiment [7], 33.6 µM (active); in experiment [10], 20 µM (active); in experiment [13], 3.71 µM (active); in [15], 20 µM (active). Besides, the figures for the AC50 in [16] and in [19] were 1.92 µM (active) and 10.2 µM (active), respectively.

(Values after PubChem BioAssay (EPA / NIEHS).)
